Measured values taken from ChEMBL document CHEMBL3988442, “University of Dundee, Small-Polar-MMV Screening Library” (2021).
About 440 (0.52%) of roughly 85,000 compounds showed an effect of 50% or more. The list comes from a sample in which strong results are over-represented; it also holds similar structures and randomly drawn compounds.

Assay: In vitro enzyme assay to detect hydrolysis of chlorophenol red-beta-D-[…] directly proportional to the number of Toxoplasma stably expressing beta-galactosidase
Assay type: functional, organism-based, Toxoplasma gondii
Parameters: scale not given: in the data most compounds retested in dose-response had high values

SMILES	Percent Effect (10 µM) [%]	Percent Effect (50 µM) [%]
Cc1noc(C)c1CCCNC(=O)Nc1ccc2c(c1)CC(=O)N2	-25.73	–
Cc1noc(C)c1C(=O)NC1CCN(CC2CC2)CC1	–	-0.3877
CC(C)n1cnnc1CN1CCN(c2nc[nH]n2)CC1	–	14.64
CN(C)c1cc(C2CCCN(C(=O)Cn3cc(Cl)cn3)C2)ccn1 (stereo not given)	0.9748	–
C=C/C=c1\c(=C/C)oc2c(NCc3ccccc3)nc(C)nc12	54.55	–
CC(C)NC(=O)CCN1CCC(CN2CCCC2)CC1	–	15.46
CCc1nccn1CCNC(=O)Cn1nc(C)cc1N	–	0.7856
CCS(=O)(=O)CCC(=O)Nc1cccc(F)c1	–	5.162
CC(C)N(C)CC(=O)NCCn1cccc1	–	7.108
CC(NC(=O)c1ccc(Cl)cc1)c1nnc(SCC(=O)O)n1C (stereo not given)	78.32	–
CN(C)[C@@H]1CN(C(=O)c2cccn2C)C[C@H]1CO	–	-4.756
CC1(c2ccccc2)CCCN(Cc2cncn2C2CC2)C1 (stereo not given)	20.67	–
CC(=O)N[C@H]1CCO[C@@H](c2cccc(NC(=O)c3ccc(=O)[nH]n3)c2)C1	71.09	–
NC(=O)Cc1ccc(-c2ccc(C(N)=O)c(Cl)c2)cc1	–	-4.393
O=C(Cc1cccs1)N1CCNCC1	–	1.272
c1cc(-c2cnccn2)cc(-c2ccn(CCN3CCCC3)n2)c1	1.269	–
CNCc1ccc(OCc2ccc3c(c2)OCCO3)cc1.Cl	14.53	–
CCN(Cc1nonc1C)C(=O)Cn1nc(C(F)(F)F)cc1C	32.79	–
CCN(CCNS(=O)(=O)N1CCOCC1)C(=O)OC(C)(C)C	51.95	–
CCS(=O)(=O)N1CCC(NC(=O)c2ccc(Cl)o2)CC1	–	-2.927
N#Cc1ccc(C(=O)NCCCc2csc(N)n2)cn1	–	3.81
COc1ccc(CNC(=O)C2=NN(c3ccc(C)cc3)C(=O)CN2)cc1	-0.9855	–
Cc1ccc(CN2CCCn3c(nc(Cn4ccnc4)cc3=O)C2)o1	95.97	–

SMILES	Percent Effect (10 µM) [%]	Percent Effect (50 µM) [%]
CC(=O)c1ccc(Br)o1	–	1.756
Cc1cccc(NC(=O)NC2CCN(C)CC2)c1	–	-9.939
CN(C(=O)CC(N)c1ccccc1)c1cccc(F)c1 (stereo not given)	–	3.1
CNC(=O)C1(N(C)CCc2ccccc2)Cc2ccccc2C1	52.85	–
O=C(Cn1cc(Br)ccc1=O)NCC1CCOC1 (stereo not given)	–	-15.74
CC1CCC(N(C)C(=O)Cn2cccn2)CC1 (stereo not given)	–	-1.84
CCN(CCNS(=O)(=O)C1CCOCC1)C(=O)OC(C)(C)C	6.938	–
Cc1nc(C2(O)CCCNCC2)sc1CCOc1ccc(Cl)cc1.Cl (stereo not given)	66.18	–
Cc1ccc([C@]2(O)CC[C@H]3CN(Cc4ccc(Cl)cc4Cl)C[C@H]32)nc1	8.934	–
CCN(CC)c1nc(Nc2cccc(C(=O)O)c2)nc2ccccc12	-21.05	–
Cc1ccc(CN2CCC(N)C2=O)cc1 (stereo not given)	–	0.3266
CC(N)C(=O)N(C)C1CCOCC1 (stereo not given)	–	-25.47
Oc1cc(C2CCCN(Cc3cccs3)C2)nc(-c2ccccn2)n1 (stereo not given)	33.79	–
NC1CN(S(=O)(=O)c2ccc3c(c2)OCCO3)C1	–	61.03
COc1cc2cc(C(=O)NCC(=O)O)n(C)c2c(OC)c1OC	74.68	–
Cc1cccc(C(=O)Nc2c(C(=O)N(C)C)nn(C)c2C)c1	18.52	–
CC(=O)NC1CCNC1 (stereo not given)	–	26.97
CCCc1cc(C(=O)N2CCOC(C(F)(F)F)C2)no1 (stereo not given)	–	-10.86
CCOc1ncccc1C(=O)NCC1CCCN1CC (stereo not given)	–	-0.459
C[C@@H]1CN(C(=O)c2ccc(=O)[nH]c2)C[C@]1(C)O	–	3.055
CC1CCCCN1CCNC(=O)c1ccccn1 (stereo not given)	–	1.645
CC(Cc1ccco1)NS(=O)(=O)N1CCCCC1 (stereo not given)	0.1189	–
Cc1cc(C)n(-c2nc(NCCCO)c3c4c(sc3n2)CCCC4)n1	81.16	–

SMILES	Percent Effect (10 µM) [%]	Percent Effect (50 µM) [%]
Cc1cn2c(n1)C(CNCc1cnn3ccccc13)CCC2 (stereo not given)	-1.725	–
Cn1cnc2c1CCN(Cc1cccc(C(N)=O)c1)C2	1.729	–
NC(=O)CN1CCn2cccc2C1c1ccccc1 (stereo not given)	–	-16.03
Cc1nc(-n2nc(-c3cccs3)cc2N)[nH]c(=O)c1C	4.893	–
Nc1c[nH]nc1C(=O)NCc1cccc(Cl)c1	–	95.75
O=C(COc1ccc2c(c1)CCCC2=O)NCc1ccco1	-0.7551	–
Cc1cccnc1[C@]1(O)CC[C@H]2CN(Cc3cccc(Cl)c3Cl)C[C@H]21.O=C(O)CC(O)(CC(=O)O)C(=O)O	10.13	–
Cc1ccc(CN(CCO)C(=O)c2cscn2)cc1	–	-0.4723
CCCNc1cc(-c2c[nH]nc2C2CCN(C(=O)C3CCC3)C2)ccn1 (stereo not given)	94.14	–
Cc1ccc(CN(CCCn2ccnc2)Cc2ccccc2O)s1.O=C(O)CC(O)(CC(=O)O)C(=O)O	-8.716	–
Cc1c(S(=O)(=O)Nc2cccc(F)c2)cnn1C	–	-8.725
COC(=O)c1cccc(NS(=O)(=O)c2cnc(NC(C)=O)s2)c1	-3.347	–
Cc1nc(C2(O)CCCNCC2)sc1CCOc1ccc(F)cc1.Cl (stereo not given)	11.11	–
COc1ccccc1NC(=O)CC#N	–	50.64
Cc1c(Cl)c(C(=O)N2CCCCC2)nn1C	–	24.41
O=C(CN1CCCC(c2ccn[nH]2)C1)Nc1nc2c(s1)CCCC2 (stereo not given)	31.73	–
Cc1noc(C)c1S(=O)(=O)N1CC[S+]([O-])C(C)(C)C1 (stereo not given)	–	-20.3
O=C(NCCSC1CCCC1)c1cnccn1	0.9702	–
O=C(NCCn1cnc(C2CCCC2)cc1=O)c1ccc(=O)[nH]n1	-2.574	–
CCCNC(=O)C1CCCN1 (stereo not given)	–	2.398
CC(C)COC1CCN(S(=O)(=O)N2CCCC2)CC1	–	99.18
Cc1csc(CCNC(=O)CSCC#N)n1	–	-3.488
Cc1cc(NCCO)nc(N2CCCC2)c1C#N	1.046	–

SMILES	Percent Effect (10 µM) [%]	Percent Effect (50 µM) [%]
CCCc1nc(NCCCO)c2c(n1)c(C)nn2CC	3.108	–
Cc1nc2ccc(C(=O)N3CC(O)C3)cc2nc1C	–	-4.584
CCC(C)Oc1ccc(CNCCNC(C)=O)cc1Cl (stereo not given)	19.61	–
Cc1ccc(CN(CC(=O)N2CCNC2=O)C(C)C)s1	–	-25.32
Cc1cc(C(=O)NCc2c(C)nn(C)c2C)nc(N2CCOCC2)n1	20.1	–
COc1ccc(N2Cc3nc(N)ncc3C2=O)cc1	9.612	–
CNC(=O)Cc1cccs1	–	0.3815
COc1ccc2[nH]cc(-c3ccnc(NC4CCCC4)n3)c2c1	56.3	–
Cc1nc(CC(=O)N[C@H]2CC[C@H]2N)cs1	–	7.419
CCc1nccn1CCNC1CCN(c2nc3ccc(Cl)cc3s2)CC1	59.54	–
NC(=O)c1ccccc1COC(=O)c1ccsc1	–	4.513
NC(=O)CCC(=O)c1ccc2c(c1)OCCO2	–	-23.48
O=C(O)C(F)(F)F.O=S(=O)(C1CC1)N1CCOCC2(CCN(c3ccccn3)C2)C1 (stereo not given)	-7.77	–
CCCn1nc2c(cc1=O)CN(c1ncnc3ccsc13)CC2	-2.045	–
Nc1ccnn1Cc1ccccn1	–	-24.54
O=C(c1cnsn1)N1CC=C(c2ccccc2)CC1	–	3.694
Cc1cc(C)n(-c2cncc(NCCNC(=O)C3CCCC3)n2)n1	-17.81	–
CS(=O)(=O)c1cc(Cl)cc(CN)c1	–	-21.93
O=C(c1ccc2c(c1)OCCCO2)N1CCCC(n2ccnc2)C1 (stereo not given)	-11.97	–
CCn1cc(-c2cc(C(F)(F)F)nc(NC3CCCC3)n2)c(C)n1	70.55	–
COC(=O)c1ccc(CN2CCCC(CO)C2)cc1 (stereo not given)	–	-14.35
CN(C)c1ncc2c(n1)CN(C1CCSCC1)C2=O	78.86	–
NC1CCN(CC2CC2)CC1	–	2.288

SMILES	Percent Effect (10 µM) [%]	Percent Effect (50 µM) [%]
CCn1nc(C)c2nc(C(C)C)nc(NCCCn3cccn3)c21	57.58	–
CN(C)S(=O)(=O)c1ccc(-c2nc(C#N)c(NC3CCCCC3)o2)o1	3.806	–
CCNC(=O)N1CCNCC1	–	13.83
Cn1nnc2c1C(COCC1CC1)CN(C(=O)Cc1ccsc1)C2 (stereo not given)	-4.213	–
COc1ccc(NC(=O)c2cncc(C)c2)cc1CO	–	-7.73
O=C(c1ccc(-c2ccc(O)nc2)s1)N1CCCCC1	53	–
Cn1cccc1C(=O)N1C[C@@H](OCc2cccnc2)[C@H]2OCCC[C@H]21	1.724	–
CCC(CNC(=O)Nc1cc(C)nn1C)N1CCCC1 (stereo not given)	–	-4.617
CCCc1nc(Nc2cccc(C(N)=O)c2)c2c(n1)c(C)nn2CC	20.54	–
CCn1nc2c(cc1=O)CN(c1ncnc3sccc13)CC2	58.75	–
COc1ccc(NC(=O)Cn2nc(C)c(C)cc2=O)cc1	-1.054	–
COC(=O)c1ccc(NS(=O)(=O)c2cnc(NC(C)=O)s2)cc1	53.94	–
CCCOc1ccc(Cl)cc1NC(=O)NCCC(=O)N(C)C	15.25	–
Cc1cc(C(=O)Nc2cnn(C)c2)on1	–	0.4555
Cc1cccc(NCC2CCN(CCC(N)=O)C2)n1 (stereo not given)	–	2.724
c1ccc(-c2cc[nH]n2)nc1	–	-7.989
Clc1cnn(CCN2CCN(C3CCNC3)CC2)c1 (stereo not given)	–	12.09
Cn1ncc(C(=O)N2CCN(CCS(C)(=O)=O)CC2)c1Cl	67.81	–
CNC(=O)NC(=O)CCN1CCCC(C(F)(F)F)C1 (stereo not given)	–	-7.84
O=C(C1CC1)N1CCC(Oc2cccnc2)C1 (stereo not given)	–	1.461
COc1cccc(-c2noc(C3CCN(Cc4ccccc4C)C3)n2)c1.Cl (stereo not given)	42.09	–
CCCc1nc(C(=O)NCCc2cccnc2)cs1	–	-0.1814
Cc1cnccc1NCCNC(=O)[C@H]1CCC[C@H](O)C1	–	-11.82
